An excerpt weighted towards active compounds, which were near 21% of everything screened.
CHX counter: Cycloheximide Counterscreen for Small Molecule Inhibitors of Shiga Toxin; cell reporter, cycloheximide protein synthesis inhibition counterscreen; max response, %; 300,000 compounds, 12% hits; in the data active means max response mostly above about 13%, no sharp cut-off; inactive means mostly below about 14%; further: read at 38.3 µM for the half of the compounds with a filed dose; 0% is about no effect
Shiga inhibitor: A qHTS for Small Molecule Inhibitors of Shiga Toxin; 290,000 compounds, 9.2% hits; inhibition, % at 38.7 µM; Vero cells, Shiga toxin protein synthesis inhibition reporter; in the data active means inhibition mostly above about 28%, no sharp cut-off; inactive means mostly below about 43%; further: 0% is about no effect
NS1 function inh: qHTS Assay for Inhibitors of Influenza NS1 Protein Function; Potency, µM (highest dose often 46.1 µM), for inactives: top-dose activity, positive = more growth; 270,000 compounds, 0.4% hits; AID 2326, 2010; calls by dose curve; further: potency means the concentration at half of the fitted maximal effect; actives are rising curves; nearly all actives have a fitted effect of over 50% in size
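A cell-based growth assay was used: compounds that relieve NS1-induced slow growth of budding yeast raise OD600. Assay medium was yeast nitrogen base with ammonium sulphate and -URA supplement, pH 6.0, with 2% galactose.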
Pf growth 96h: Primary qHTS for delayed death inhibitors of the malarial parasite plastid, 96 hour incubation; P. falciparum luciferase reporter growth, 96 h; Potency, µM (doses to about 28.7 µM), without a hit: top-dose activity change, negative = inhibition, most hits filed as inhibitors; 320,000 compounds, 6.9% hits; AID 504834, 2011; further: potency means the concentration at half of the fitted maximal effect; on the % scale 0 is the no-effect control and ±100 the full control effect
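Plates of compound plus infected erythrocytes (2% hematocrit, 0.05% parasitemia final) incubate 96 hours, 37 C, 5% CO2. Detection reagent added; reduced luminescence from the parasites' luciferase reporter flags inhibition.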
Pf growth 48h: Primary qHTS for delayed death inhibitors of the malarial parasite plastid, 48 hour incubation; P. falciparum luciferase growth in erythrocytes, 48 h; Potency, µM (top dose mostly 28.7 µM), for the others: at the top dose activity change, negative = inhibition, actives largely listed as inhibitors; 310,000 compounds, 5.9% hits; further: potency means the concentration at half of the fitted maximal effect; on the % scale 0 is the no-effect control and ±100 the full control effect
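Read-out is firefly luciferase luminescence from an integrated reporter in P. falciparum, so falling signal marks reduced parasite growth. Infected erythrocytes were at 2% hematocrit and 0.1% parasitemia (final) in Albumax-supplemented RPMI 1640.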
Active calls of the source: *; ? = inconclusive; . = not tested or not shown; ! = not active in a repeat; [ ] = dose if it differs, or a comment. Unless noted, the call rests on the fitted dose curve; in most records, active means well fitted inhibition curve with a large enough effect; inconclusive means small, poorly fitted or top-dose-only effect, or another doubt; inactive means no such curve, though single readings can be large or run the other way.

SMILES	CHX counter	Shiga inhibitor	NS1 function inh	Pf growth 96h	Pf growth 48h
COc1ccc(S(=O)(=O)N2CCOCC2)cc1NC(=O)CN1CCCCCC1	2	-3	.	40%	-4%
c1ccc(CN2CCC(=NNc3nc4ccccc4[nH]3)CC2)cc1	33*	31	.	?	-2%
CN1CCc2c(sc(NC(=O)Cc3ccccc3)c2C(N)=O)C1	-1	11	3%	44%	1%
CCn1c(/C=C/c2cc(Br)ccc2O)nc2ccccc2c1=O	-2	-8	9%	-3%	0.93µM*
CCOC(=O)c1cnc2ccc(OCC)cc2c1N1CCN(c2ccccc2)CC1	-4	-18	-16%	.	?
CN(C)S(=O)(=O)c1cc(NC(=O)COC(=O)C2CSC3(C)CCC(=O)N23)ccc1Cl (centres undefined)	1	-15	-15%	?	-10%
Cc1ccc(C)c(C(C)NC(=S)NC2CCCCC2)c1 (centres undefined)	-2	-4	-74%	37%	13µM*
COCCN(C(=O)COc1ccc(Cl)cc1)c1nnc(-c2cccnc2)s1	-1	11	7%	0%	0%
COc1ccc(Nc2cc(C)c3cc([N+](=O)[O-])ccc3n2)cc1	11*	21	2%	50%	-8%[0.00184 µM]
COc1ccc(N2CCN(C(=O)CNC(=O)c3ccc4ccccc4c3)CC2)cc1	.	.	.	-28%	?
CCOC(=O)CSc1nc2c(sc(=S)n2Cc2ccco2)c(=O)n1-c1ccc(F)cc1	-3	-9	?	36%	10µM*
CCCC(=O)Nc1cccc(NC(=O)c2ccc3c(c2)OCO3)c1	13	38	-11%	37%	28%
CC(C(=O)N1c2ccccc2CC1C)N1CCN(S(=O)(=O)c2ccccc2F)CC1 (centres undefined)	.	.	.	?	13µM*
CCOC(=O)c1nn(-c2ccc(C)c(C)c2)c(=O)c2c(N)scc12	-4	-22	19%	13µM*	8%
C/C(=N\NC(=O)C1(C)CC1(Br)Br)c1ccc(NC(=O)C2CCC2)cc1 (centres undefined)	-2	-2	9%	5.2µM*	?
Cc1cccc(NC(N)=S)c1	9	-9	-6%	25%	32%
Cc1c(C(=O)CN2CCCC(C)(C)C2)c2ccccc2n1C	-4	-6	-2%	9%	-19%
CCOC(=O)c1c(NC(=O)COc2ccccc2OCC)sc2c1CC(C)(C)NC2(C)C	.	.	.	12µM*	?
CCc1ccc2c(c1)cc(CN(C(=S)Nc1ccc(Cl)cc1)C1CC1)c1nnnn12	4	11	1%	?	2.9µM*
Cc1cc(C)n2cc(CSc3ccccn3)nc2n1	-3	13	.	-11%	-20%
CCc1nnc(NC(=O)C2CCCCC2)s1	39*	13	-12%	36%	44%
COCC(C)NC(=O)Cc1ccc(F)cc1 (centres undefined)	-4	8	22%	9.3µM*	-15%
Cc1ccc(C(=O)N/N=C\c2cc3c(cc2Br)OCO3)s1	-1	15	0%	?	?
COc1ccc(N2CCN(CCCNC(=O)CN3C(=O)COc4ccccc43)CC2)cc1	7	-5	-1%	72%	?
O=C1c2ccccc2CN2C(=O)c3ccccc3CN12	-1	-4	0%	3.7µM*!	-1%
SMILES	CHX counter	Shiga inhibitor	NS1 function inh	Pf growth 96h	Pf growth 48h
Cc1ccc(C(=O)NCCCc2ccccc2)c(Cl)c1	37*	.	-15%	19%	67%
COc1ccc(C)cc1NC(=O)c1ccc(NS(=O)(=O)c2cccs2)cc1	-4	-7	8%	?	?
CN(C)CCN(C(=O)c1ccc(S(=O)(=O)N2CCCC2)cc1)c1nc2ccc(Br)cc2s1	30*	57*	-15%	?	?
Cc1csc(=Nc2ccccc2)n1Cc1ccco1	29*	31	0%	-4%	19%
CCOC(=O)c1ccc(NC(=O)N2CCOCC2)cc1	35	98*	.	409%	179%
C#CCOCCOCCOCCNc1nc(N2CCN(C(=O)CCCCCCCCCCNC(=O)[C@H](CCCCN)n3cc(C[C@@H](C)CC)nn3)CC2)nc(N2CCN(C(=O)CCCCCCCCCCNC(=O)[C@H](CCCN=C(N)N)n3cc(C[C@@H](C)CC)nn3)CC2)n1	.	.	.	3.3µM*	3.3µM*
C=CCN(c1ccccc1)S(=O)(=O)c1cccc(C(=O)N2CCCC2)c1	.	.	.	10%	?
Cc1nc2ccccn2c1C(=O)NC1CCCc2ccccc21 (centres undefined)	-1	3	-5%	?	9.3µM*

Compound activity as filed in PubChem.
